This is part of a sample that, as a whole, favours compounds with a hit. Of some 83,000 tested, about 20% had one in any assay.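 For each line, cells grew in 96-well plates with the test compound present at a single concentration for 48 hours.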 Unmarked numbers belong to inactive results. Active and inactive are the calls of the source. How the source made its calls: active means growth percent below 10; inactive means the rest.

Experimental findings from PubChem BioAssay (NCI) are described below.

Among the test systems are EKVX NSCLC; SN12C renal; UO-31 renal; TK-10 renal; ACHN renal; CAKI-1 renal; A498 renal; CCRF-CEM leukemia; MOLT-4 leukemia; SR leukemia; RPMI-8226 leukemia; OVCAR-8 ovarian; OVCAR-5 ovarian; OVCAR-4 ovarian; SK-OV-3 ovarian; IGROV1 ovarian; OVCAR-3 ovarian; HS 578T breast; NCI/ADR-RES ovarian; SK-MEL-2 melanoma.
Holding throughout (experiment): NCI-60 one-dose screen, 48 h (100 = growth as untreated, 0 = no growth, -100 = all killed)
Settings in all cases: 10 µM unless noted

On to `O=C(Nc1ccccn1)[C@H](O)[C@@H](O)C(=O)N1CCOCC1`, for which the growth in the test on EKVX NSCLC is 109%; with SN12C renal, 97.3%; in the test with UO-31 renal it was 104%; in the test with TK-10 renal it was 96.2%; with ACHN renal it was 112%; in the test with CAKI-1 renal it was 105%. The growth in the test on A498 renal is 108%; in the test with CCRF-CEM leukemia, 98.6%; with MOLT-4 leukemia, 105%; in the test with SR leukemia it was 120%; in the test with RPMI-8226 leukemia it was 106%; with OVCAR-8 ovarian, 96.7%. Besides, the growth in the test on OVCAR-5 ovarian was 118%; in the test with OVCAR-4 ovarian, 123%; in the test on SK-OV-3 ovarian, 105%; in the test with IGROV1 ovarian it was 105%; in the test with OVCAR-3 ovarian, 107%; in the test with HS 578T breast, 104%. Moreover, the growth in the test on NCI/ADR-RES ovarian is 104%.
For the compound `O=C(Nc1cccc2[nH]c(C(F)(F)F)nc12)c1cc(Cl)ccc1Cl`, the growth in the test with SK-MEL-2 melanoma was -4.53% (active); in the test on SN12C renal it was 28.7%; in the test on UO-31 renal it was -3.23% (active); in the test with TK-10 renal it was 4.93% (active); in the test on ACHN renal, 48.1%; with CAKI-1 renal it was 31.3%. In addition, the growth is -7.02% (active) with A498 renal; 22.7% in the test on CCRF-CEM leukemia; 17.9% in the test with MOLT-4 leukemia; 25.3% in the test with SR leukemia; 14.5% with RPMI-8226 leukemia; 78.1% with OVCAR-5 ovarian. Besides, the growth in the test on OVCAR-4 ovarian was 23.2%; in the test on SK-OV-3 ovarian, 47.9%; in the test with IGROV1 ovarian it was 35.8%; in the test with OVCAR-3 ovarian, 21.4%; in the test with HS 578T breast, 53.9%; in the test on NCI/ADR-RES ovarian it was 9.82% (active).
For `CCNCCNc1cc(-c2ccc(Cl)cc2)c(C#N)c2nc3ccccc3n12`, the growth in the test with EKVX NSCLC is 11.2%; in the test with SN12C renal, 44.9%; in the test on UO-31 renal, -95.2% (active); with TK-10 renal it was -20.3% (active); in the test on ACHN renal, -60% (active); with CAKI-1 renal, 39.5%. Besides, the growth in the test with A498 renal is 2.87% (active); in the test with CCRF-CEM leukemia, -21.3% (active); in the test on MOLT-4 leukemia, -28.7% (active); in the test on SR leukemia it was -35.6% (active); in the test on RPMI-8226 leukemia it was -19.4% (active); in the test with OVCAR-8 ovarian, 10.7%. Further, the growth in the test with OVCAR-5 ovarian was 4.7% (active); in the test with OVCAR-4 ovarian it was -9.51% (active); in the test on SK-OV-3 ovarian, 31.5%; in the test with IGROV1 ovarian, 22.4%; in the test on OVCAR-3 ovarian it was -78.2% (active); in the test with HS 578T breast, -36% (active). Moreover, the growth with NCI/ADR-RES ovarian was 22.6%.
For the compound `CCN(CC)S(=O)(=O)c1ccc(O)c(NC(=O)c2[nH]c(C)c(C(C)=O)c2CCc2ccc(Cl)cc2)c1`, the growth in the test on EKVX NSCLC is 78%; in the test on SN12C renal, 43%; with UO-31 renal, 23.5%; in the test with TK-10 renal it was 53.9%; in the test on ACHN renal it was 36.2%; in the test on CAKI-1 renal, 56.8%. In addition, the growth was 26% in the test on A498 renal; 62% in the test on CCRF-CEM leukemia; 28.3% in the test on MOLT-4 leukemia; 32.5% in the test with SR leukemia; 28.3% in the test on RPMI-8226 leukemia; 37.5% with OVCAR-8 ovarian. Further, the growth with OVCAR-5 ovarian was 92.7%; in the test with OVCAR-4 ovarian, 15.2%; in the test with SK-OV-3 ovarian it was 37.8%; in the test on IGROV1 ovarian, 45.5%; in the test on OVCAR-3 ovarian, 24.1%; in the test with HS 578T breast, 49.9%. In addition, the growth in the test with NCI/ADR-RES ovarian is 50.5%.
`COc1ccc(-c2cc(-c3cc(OC)ccc3OC)[nH]c(=O)c2C#N)cc1`: the growth is 96.5% in the test on EKVX NSCLC; 72% in the test on SN12C renal; 64.4% in the test with UO-31 renal; 84.9% in the test with TK-10 renal; 85.3% in the test with ACHN renal; 63% in the test with CAKI-1 renal. In addition, the growth with A498 renal is -1.35% (active); with CCRF-CEM leukemia, 76.9%; with MOLT-4 leukemia, 44.3%; in the test with SR leukemia it was 14.2%; with RPMI-8226 leukemia, 88.6%; in the test on OVCAR-8 ovarian it was 56.6%. Moreover, the growth was 116% in the test on OVCAR-5 ovarian; 68.9% in the test with OVCAR-4 ovarian; 71.6% in the test on SK-OV-3 ovarian; 53.3% in the test on IGROV1 ovarian; 21.3% with OVCAR-3 ovarian; 43.5% with HS 578T breast. The growth with NCI/ADR-RES ovarian was 34.2%.
As for `COC(=O)CNC(=O)C(=O)c1c(O)c(O)c(C(C)C)c2cc(C)c(-c3c(C)cc4c(C(C)C)c(O)c(O)c(C(=O)C(=O)NCC(=O)OC)c4c3O)c(O)c12`, the growth with EKVX NSCLC was 5.91% (active); with SN12C renal, 32.9%; in the test on UO-31 renal, 1.7% (active); in the test with TK-10 renal, 22.6%; in the test with ACHN renal, 3.33% (active); with CAKI-1 renal, 51.4%. For the same compound, the growth in the test on A498 renal is 27.6%; with CCRF-CEM leukemia, 24.4%; in the test on MOLT-4 leukemia it was 15.7%; with SR leukemia it was 15%; with RPMI-8226 leukemia it was 20.4%; in the test with OVCAR-8 ovarian, 13%. Further, the growth is 30.4% with OVCAR-5 ovarian; -5.2% (active) in the test on OVCAR-4 ovarian; 6.72% (active) in the test with SK-OV-3 ovarian; 21.1% in the test with IGROV1 ovarian; 18% with OVCAR-3 ovarian; 20.2% with HS 578T breast. For the same compound, the growth with NCI/ADR-RES ovarian was 20.9%.
Consider `COC1=CC(c2ccc[nH]2)=N/C1=C\c1[nH]c(C)c(C(=O)OCCn2cc(CCC[C@@H]3Cc4cc(O)ccc4C4CC[C@]5(C)[C@@H](O)CC[C@H]5C43)nn2)c1C` (some centres not stated), for which the growth in the test on SK-MEL-2 melanoma was 122%; in the test with UO-31 renal, 44.7%; in the test on TK-10 renal, 96.9%; in the test with ACHN renal, 66.5%; with CAKI-1 renal it was 46.4%; in the test with A498 renal it was 49.6%. In addition, the growth is 36.8% in the test on CCRF-CEM leukemia; 62.1% in the test on MOLT-4 leukemia; 96.3% in the test on OVCAR-8 ovarian; 88.9% in the test with OVCAR-5 ovarian; 92.4% in the test on SK-OV-3 ovarian; 95.7% in the test on IGROV1 ovarian. The growth is 85.5% in the test on OVCAR-3 ovarian, 65.1% in the test on HS 578T breast and 83.2% in the test with NCI/ADR-RES ovarian.
`CN1CCN(CCCOc2ccc3nc(Nc4cc(Cl)cc(Cl)c4)ccc3c2)CC1`: the growth in the test on EKVX NSCLC is -21.5% (active); in the test on SN12C renal, -17.7% (active); with UO-31 renal it was -87.6% (active); in the test on TK-10 renal, -79.7% (active); with ACHN renal, -98.8% (active); in the test with CAKI-1 renal, -32.6% (active). The growth with A498 renal is -18.6% (active); with CCRF-CEM leukemia, -52.5% (active); with MOLT-4 leukemia, -67.8% (active); with SR leukemia, -54.8% (active); in the test with RPMI-8226 leukemia it was -35.1% (active); in the test with OVCAR-8 ovarian, -47.3% (active). Besides, the growth in the test on OVCAR-5 ovarian is -57.4% (active); in the test on OVCAR-4 ovarian, -23.9% (active); in the test with SK-OV-3 ovarian it was -59% (active); in the test on IGROV1 ovarian it was -46.8% (active); in the test on OVCAR-3 ovarian it was -80.5% (active); in the test on HS 578T breast it was -34.7% (active). Also, in the test with NCI/ADR-RES ovarian, the growth was -34.8% (active).
